# Where “and” joins values, the source holds several entries; their conditions need not be identical. Identical values can stand only once. Inconclusive results are not listed. Where a call stands in place of a potency, no number is given. More than one record can exist for a structure, and the calls need not agree. Calls of active or inactive are those of the source. Unless noted, the call rests on the fitted dose curve; in most records, active means well fitted curve in the direction sought with a large enough effect; inconclusive means small, poorly fitted or top-dose-only effect, or another doubt; inactive means no such curve, though single readings can be large; an effect the other way counts as inactive or inconclusive.
# How the values were obtained:
# [1] = qHTS profiling of the MIPE4 collection as inhibitors of Plasmodium falciparum (DD2) proliferation (AID 743345; call rule not given here); settings: P. falciparum Dd2 in erythrocytes, SYBR Green DNA, 72 h; at 28.5 µM (top of the series)
# Summary of the method: (§1)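 Erythrocytes infected with P. falciparum (0.3% parasitemia, 2.5% hematocrit) incubated with compounds 72 h at 37 C, 5% CO2. Lysis with saponin/Triton buffer containing SYBR Green I, overnight at room temperature in the dark; DNA fluorescence (485/535 nm) normalised to 0.29 uM artemisinin and DMSO.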
# [2] = qHTS profiling of the MIPE4 collection as inhibitors of Plasmodium falciparum (DD2) proliferation (Rep 2) (AID 743346; call rule not given here); settings: P. falciparum Dd2 in erythrocytes, SYBR Green DNA, 72 h; at 28.5 µM (top of the series)
# Summary of the method: as §1
# [3] = qHTS profiling of the MIPE4 collection as inhibitors of Plasmodium falciparum (HB3) proliferation (AID 743347; call rule not given here); settings: P. falciparum HB3 in erythrocytes, SYBR Green DNA, 72 h; at 28.5 µM (top of the series)
# Summary of the method: as §1
# [4] = molecular target: Lysosomal acid glucosylceramidase (Homo sapiens) (UniProt P04062); experiment: Glucocerebrosidase-p2 (AID 348; in the data active means potency below about 10 µM; further: potency means the concentration at half of the fitted maximal effect); settings: purified GBA, blue fluorogenic substrate, 40 min
# Summary of the method: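 Compounds titrated from 0.6 nM upwards against 0.2 nM enzyme in pH 5.9 citric acid/KH2PO4, taurocholate, tween-20; blue fluorogenic substrate 80 uM, 40 min room temperature, stopped and read Ex 365/Em 440 for AC50.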
# [5] = molecular target: Cytochrome P450 2C19 (Homo sapiens) (UniProt P33261); experiment: qHTS Assay for Inhibitors and Substrates of Cytochrome P450 2C19 (AID 899); further: nearly all actives have a fitted effect of over 60% in size; further: potency means the concentration at half of the fitted maximal effect
# Cytochrome P450 2C19 (Homo sapiens), sequence (P33261 whole entry, looked up): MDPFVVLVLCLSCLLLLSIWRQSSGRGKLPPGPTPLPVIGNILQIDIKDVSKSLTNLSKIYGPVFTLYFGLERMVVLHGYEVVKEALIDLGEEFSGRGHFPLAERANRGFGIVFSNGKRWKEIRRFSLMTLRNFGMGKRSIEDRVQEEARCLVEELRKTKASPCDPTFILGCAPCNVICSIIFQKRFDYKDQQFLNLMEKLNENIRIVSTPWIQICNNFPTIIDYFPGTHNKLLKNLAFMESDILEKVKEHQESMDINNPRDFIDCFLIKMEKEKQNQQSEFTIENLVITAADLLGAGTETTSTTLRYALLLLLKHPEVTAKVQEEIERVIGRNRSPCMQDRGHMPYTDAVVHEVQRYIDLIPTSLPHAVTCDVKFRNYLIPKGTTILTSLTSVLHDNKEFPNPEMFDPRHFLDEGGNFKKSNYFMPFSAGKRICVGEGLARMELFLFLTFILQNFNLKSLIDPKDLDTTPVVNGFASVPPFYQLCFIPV
# Summary of the method: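 Luminescence readout of luciferin formed from 10uM Luciferin-H EGE (KM level) by 5 nM CYP2C19 in 50mM KPO4. 60 min NADPH-driven reaction at 37C after 10 min compound preincubation; data scaled to 57uM ketoconazole inhibition.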
# [6] = Confirmatory qHTS for small molecule stabilizers of the endoplasmic reticulum resident proteome: Secreted ER Calcium Modulated Protein (SERCaMP) assay (AID 1508628); further: potency means the concentration at half of the fitted maximal effect; nearly all actives have a fitted effect of over 40% in size
# Summary of the method: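 SH-SY5Y cells stably expressing GLuc-SERCaMP, treated 16 h with compound (primary 1.53, 7.67, 38.3 uM; confirmation 11 concentrations, up to 76.6 uM), then 100 nM thapsigargin for 4 h. Secreted Gaussia luciferase in medium read by coelenterazine luminescence.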
# [7] = qHTS for Inhibitors of the vitamin D receptor (VDR): Hit Validation using a Texas Red Assay (AID 602201); settings: VDR coregulator binding, Texas Red fluorescence polarization; agonist-bound VDR ligand-binding domain; further: potency means the concentration at half of the fitted maximal effect
# Summary of the method: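 After a 2-hour room-temperature incubation, polarization of Texas-Red emission was read (Ex 595 nm/Em 615 nm). Final mix contained 7 nM Texas Red, 1.5 uM VDR-LBD and LG19078.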
# [8] = molecular target: Guanine nucleotide-binding protein G(i) subunit alpha-1 (Homo sapiens) (UniProt P63096); experiment: qHTS Assay for Inhibitors of RGS12 GoLoco Motif Activity (Green Fluorophore) (AID 879);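 further: negative values mean loss of peptide binding seen as reduced polarization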
# Summary of the method: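 Fluorescence polarization assay: 50 nM Gαi1 with 10 nM FITC-labeled RGS12 GoLoco peptide in 10 mM Tris pH 7.5, 150 mM NaCl, 0.1 mM GDP, 0.05% NP40, 10 min at room temperature with compound.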
# [9] = qHTS Assay for Identification of Small Molecule Agonists for Thrombopoietin (TPO) Signaling Pathway (AID 917)
# Summary of the method: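 Activators of TPO signaling were sought in murine Ba/F3 cells transfected with the human receptor, using a luciferase gene driven by the Glycoprotein IIb promoter; 24-hr compound exposure at 37 C alongside 26 pM TPO, in IL-3-free medium.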
# [10] = molecular target: Muscarinic acetylcholine receptor M1 (Rattus norvegicus) (UniProt P08482); experiment: qHTS Assay for Antagonists of Acetylcholine Muscarinic M1 Receptor: Measurement of IP-One Response (AID 944); further: nearly all actives have a fitted effect of over 75% in size
# Muscarinic acetylcholine receptor M1 (Rattus norvegicus), sequence (P08482 whole entry, looked up): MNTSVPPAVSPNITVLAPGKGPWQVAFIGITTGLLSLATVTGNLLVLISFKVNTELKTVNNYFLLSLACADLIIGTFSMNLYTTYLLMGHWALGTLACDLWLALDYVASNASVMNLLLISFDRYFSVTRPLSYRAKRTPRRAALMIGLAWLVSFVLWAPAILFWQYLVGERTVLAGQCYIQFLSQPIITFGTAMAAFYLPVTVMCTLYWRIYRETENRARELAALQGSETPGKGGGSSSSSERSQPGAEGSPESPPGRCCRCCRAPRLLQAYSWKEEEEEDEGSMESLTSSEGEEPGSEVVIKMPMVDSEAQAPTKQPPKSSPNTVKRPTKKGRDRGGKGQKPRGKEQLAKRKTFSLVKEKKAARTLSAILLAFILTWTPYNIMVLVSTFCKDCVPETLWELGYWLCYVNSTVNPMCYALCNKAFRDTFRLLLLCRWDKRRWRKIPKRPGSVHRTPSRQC
# Summary of the method: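 M1-CHO (rat), 2000 cells/well, overnight recovery; cpd 10 min; carbachol EC80 (200 nM), 30 min, HEPES buffer + 50 mM LiCl pH 7.4; IP-One HTRF, Ex 337, Em 620/665 nm.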
# [11] = molecular target: Pyruvate kinase (Leishmania mexicana) (UniProt Q27686); experiment: qHTS Validation Assay for Inhibitors of Leishmania Mexicana Pyruvate Kinase (AID 945)
# Pyruvate kinase (Leishmania mexicana), sequence (Q27686 2-499 E452W): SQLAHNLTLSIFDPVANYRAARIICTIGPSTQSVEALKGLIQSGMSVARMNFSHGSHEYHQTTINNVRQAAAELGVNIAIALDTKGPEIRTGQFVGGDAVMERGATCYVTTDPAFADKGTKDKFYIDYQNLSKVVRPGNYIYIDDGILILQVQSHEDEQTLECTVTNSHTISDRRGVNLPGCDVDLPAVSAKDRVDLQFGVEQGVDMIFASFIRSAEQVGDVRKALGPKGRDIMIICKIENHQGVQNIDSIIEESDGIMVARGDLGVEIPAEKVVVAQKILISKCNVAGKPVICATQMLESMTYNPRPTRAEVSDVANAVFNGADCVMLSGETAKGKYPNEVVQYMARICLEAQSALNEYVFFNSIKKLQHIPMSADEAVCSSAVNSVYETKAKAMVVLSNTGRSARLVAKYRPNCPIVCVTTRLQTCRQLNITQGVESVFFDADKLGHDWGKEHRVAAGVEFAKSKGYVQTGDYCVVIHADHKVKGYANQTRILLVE
# Summary of the method: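 Compounds are tested as eight-point concentration series. Reactions contain 0.2 nM LmPYK E451W, 0.5 mM PEP, 0.1 mM ADP, 7 mM MgCl2 and 50 mM KCl at pH 7.2, run 1 h at room temperature, then read by PKLight luminescence.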
# [12] = molecular target: Pyruvate kinase PKM (Homo sapiens) (UniProt P14618); experiment: qHTS Assay for Activators of Human Muscle Pyruvate Kinase (AID 954; active means well fitted curve in the direction sought with a large enough effect, not every such curve was filed as active)
# Pyruvate kinase PKM (Homo sapiens), sequence (P14618 whole entry, looked up): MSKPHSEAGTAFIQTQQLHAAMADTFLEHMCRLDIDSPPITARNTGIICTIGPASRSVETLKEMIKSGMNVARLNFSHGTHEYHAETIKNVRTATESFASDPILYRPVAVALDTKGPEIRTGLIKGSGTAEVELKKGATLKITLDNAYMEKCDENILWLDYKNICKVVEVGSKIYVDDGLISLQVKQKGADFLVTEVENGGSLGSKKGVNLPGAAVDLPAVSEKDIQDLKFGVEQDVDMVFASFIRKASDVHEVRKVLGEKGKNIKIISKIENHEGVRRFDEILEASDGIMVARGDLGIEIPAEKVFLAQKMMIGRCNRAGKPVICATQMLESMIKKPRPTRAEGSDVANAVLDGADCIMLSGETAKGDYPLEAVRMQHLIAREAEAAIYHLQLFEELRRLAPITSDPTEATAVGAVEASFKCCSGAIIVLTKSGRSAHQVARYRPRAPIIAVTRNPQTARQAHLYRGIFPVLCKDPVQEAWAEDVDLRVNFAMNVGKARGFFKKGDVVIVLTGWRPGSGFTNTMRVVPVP
# Summary of the method: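 Purified human PKM2 (0.1 nM) with 0.5 mM PEP (Km) and 0.1 mM ADP in 50 mM imidazole pH 7.2, KCl, MgCl2, 1 h at room temperature; ATP formed read by coupled luciferase luminescence. Normalized to no-enzyme/110 uM thiadiazolimine inhibition; 0.3 nM enzyme column for activation.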
# [13] = molecular target: Alpha-galactosidase A (Homo sapiens) (UniProt P06280); experiment: Counterscreen for Glucocerebrosidase Inhibitors: qHTS Assay for Human alpha-Galactosidase at pH 4.5 (AID 992)
# Alpha-galactosidase A (Homo sapiens), sequence (P06280 whole entry, looked up): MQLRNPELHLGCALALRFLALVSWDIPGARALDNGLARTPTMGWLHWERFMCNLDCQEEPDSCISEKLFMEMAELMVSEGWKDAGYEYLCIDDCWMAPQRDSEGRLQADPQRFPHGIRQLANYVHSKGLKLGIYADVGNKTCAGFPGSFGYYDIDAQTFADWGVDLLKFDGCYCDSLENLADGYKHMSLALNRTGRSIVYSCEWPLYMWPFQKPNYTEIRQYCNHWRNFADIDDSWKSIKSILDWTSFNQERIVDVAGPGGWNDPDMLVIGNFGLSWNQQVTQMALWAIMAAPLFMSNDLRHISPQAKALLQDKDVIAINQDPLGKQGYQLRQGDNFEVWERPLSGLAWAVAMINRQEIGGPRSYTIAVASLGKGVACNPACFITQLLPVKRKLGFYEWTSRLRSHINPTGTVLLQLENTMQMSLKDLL
# Summary of the method: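 Human enzyme (2 nM) with 80 uM 4-methylumbelliferyl alpha-D-galactopyranoside in 50 mM citric acid, 0.005% Tween-20, pH 4.5, 20 min at room temperature. Compounds 0.7 nM–77 uM; fluorescence Ex 365/Em 440 after pH 10 stop; AC50 from Hill fits.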
# [14] = molecular target: alpha-glucosidase (Oryza sativa, rice) (UniProt Q653V4); experiment: Counterscreen for Glucocerebrosidase Inhibitors: qHTS Assay for Rice alpha-Glucosidase at pH 5.0 (AID 997)
# Summary of the method: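 Rice alpha-glucosidase (4 nM final) with 400 uM 4-methylumbelliferyl-alpha-D-glucopyranoside in citrate buffer pH 5.0, 20 min at room temperature, stopped at pH 10; fluorescence 365/440 nm, compounds 0.7 nM–77 uM, AC50 from Hill fits.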
# [15] = molecular target: Tyrosyl-DNA phosphodiesterase 1 (Homo sapiens) (UniProt Q9NUW8); experiment: Confirmation Assay for Inhibitors of Tyrosyl-DNA Phosphodiesterase (TDP1) (AID 489007); settings: recombinant human TDP1 enzymatic activity, dose-response; further: potency means the concentration at half of the fitted maximal effect; nearly all actives have a fitted effect of over 40% in size
# Tyrosyl-DNA phosphodiesterase 1 (Homo sapiens), sequence (Q9NUW8 whole entry, looked up): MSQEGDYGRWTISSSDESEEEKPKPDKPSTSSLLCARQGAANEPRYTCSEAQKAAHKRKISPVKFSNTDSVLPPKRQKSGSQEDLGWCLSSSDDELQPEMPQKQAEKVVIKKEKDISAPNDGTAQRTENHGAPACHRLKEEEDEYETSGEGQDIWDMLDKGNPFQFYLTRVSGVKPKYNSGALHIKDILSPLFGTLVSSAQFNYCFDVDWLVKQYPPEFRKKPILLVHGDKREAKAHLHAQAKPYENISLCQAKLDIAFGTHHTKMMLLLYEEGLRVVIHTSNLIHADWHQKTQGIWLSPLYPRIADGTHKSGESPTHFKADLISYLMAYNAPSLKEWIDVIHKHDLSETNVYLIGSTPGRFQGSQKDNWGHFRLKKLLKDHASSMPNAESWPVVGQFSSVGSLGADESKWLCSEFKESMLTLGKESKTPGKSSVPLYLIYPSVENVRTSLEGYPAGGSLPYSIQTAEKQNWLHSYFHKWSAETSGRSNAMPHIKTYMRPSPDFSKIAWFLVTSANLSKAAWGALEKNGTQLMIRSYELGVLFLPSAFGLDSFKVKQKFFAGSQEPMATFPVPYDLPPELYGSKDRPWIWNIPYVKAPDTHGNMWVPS
# Summary of the method: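 Tdp1 1 nM + cpd, 15 min RT; add biotin/phosphotyrosine-FITC oligo 15 nM, 5 min RT; add AS donor/acceptor beads 10 ug/ml, 10 min RT; read AlphaScreen. No-enzyme wells = max signal.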
# [16] = molecular target: Cytochrome P450 2D6 (Homo sapiens) (UniProt P10635); experiment: Cytochrome P450 family 2 subfamily D member 6 (CYP2D6) small molecule antagonists: luciferase biochemical (cell-free) qHTS assay (AID 1645840; active means well fitted curve in the direction sought with a large enough effect in the repeat runs; an effect the other way counts as inactive or inconclusive; further: potency means the concentration at half of the fitted maximal effect; nearly all actives have a fitted effect of over 55% in size)
# Summary of the method: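 P450-Glo luminescent screen: recombinant CYP2D6 enzyme–proluciferin substrate mix preincubated with compound 10 min at room temperature, then NADPH regeneration added for 1 h at room temperature. Detection reagent added for 20 min; luciferin light read as relative luminescence units.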
# [17] = molecular target: Rap guanine nucleotide exchange factor 3 (Homo sapiens) (UniProt O95398); experiment: Confirmatory qHTS for antagonist of cAMP-regulated guanine nucleotide exchange factor 3 (EPAC1) (AID 1645880); further: nearly all actives have a fitted effect of over 55% in size
# Rap guanine nucleotide exchange factor 3 (Homo sapiens), sequence (O95398 whole entry, looked up): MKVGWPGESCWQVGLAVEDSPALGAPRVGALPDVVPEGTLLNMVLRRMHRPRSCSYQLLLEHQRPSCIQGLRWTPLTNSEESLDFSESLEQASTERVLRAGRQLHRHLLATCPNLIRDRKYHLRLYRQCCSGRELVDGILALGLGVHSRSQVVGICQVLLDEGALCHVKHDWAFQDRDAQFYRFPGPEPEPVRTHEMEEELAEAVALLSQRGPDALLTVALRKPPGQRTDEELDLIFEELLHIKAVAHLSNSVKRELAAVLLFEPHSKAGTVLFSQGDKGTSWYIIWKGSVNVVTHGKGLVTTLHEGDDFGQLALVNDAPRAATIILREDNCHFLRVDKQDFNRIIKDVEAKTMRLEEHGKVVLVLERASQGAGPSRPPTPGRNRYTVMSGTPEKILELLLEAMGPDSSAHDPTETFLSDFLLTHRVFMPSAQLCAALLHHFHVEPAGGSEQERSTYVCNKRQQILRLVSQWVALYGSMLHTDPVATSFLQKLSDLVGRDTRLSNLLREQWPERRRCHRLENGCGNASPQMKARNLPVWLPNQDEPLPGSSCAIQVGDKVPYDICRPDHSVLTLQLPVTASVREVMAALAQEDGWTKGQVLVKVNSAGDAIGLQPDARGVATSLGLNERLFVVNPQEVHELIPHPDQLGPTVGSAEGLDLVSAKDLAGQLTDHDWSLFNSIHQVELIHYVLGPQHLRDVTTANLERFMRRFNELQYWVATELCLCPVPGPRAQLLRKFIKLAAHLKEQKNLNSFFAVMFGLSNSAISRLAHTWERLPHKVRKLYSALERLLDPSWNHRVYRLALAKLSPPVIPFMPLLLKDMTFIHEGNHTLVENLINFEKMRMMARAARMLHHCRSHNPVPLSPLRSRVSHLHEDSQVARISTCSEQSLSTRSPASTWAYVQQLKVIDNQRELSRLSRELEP
# Summary of the method: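 Nucleotide exchange uses 100 nM EPAC1, 250 nM RAP1B-BODIPY-GDP and 50 uM GDP, with compounds in a concentration-titration series. After 5 min at room temperature, fluorescence (480 nm ex/540 nm em) is read every 5 min for 30 min. Data are normalized to control ATA and DMSO.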
# [18] = molecular target: Rap guanine nucleotide exchange factor 3 (Homo sapiens) (UniProt O95398); experiment: Confirmatory qHTS for agonist of cAMP-regulated guanine nucleotide exchange factor 3 (EPAC1) (AID 1645881);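 further: EPAC1 catalysed release of BODIPY-GDP from Rap1B seen as fluorescence loss; nearly all actives have a fitted effect of over 75% in size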
# [19] = molecular target: Rap guanine nucleotide exchange factor 4 (Homo sapiens) (UniProt Q8WZA2); experiment: Confirmatory qHTS for antagonist of cAMP-regulated guanine nucleotide exchange factor 4 (EPAC2) (AID 1645885); further: nearly all actives have a fitted effect of over 25% in size
# Rap guanine nucleotide exchange factor 4 (Homo sapiens), sequence (Q8WZA2 whole entry, looked up): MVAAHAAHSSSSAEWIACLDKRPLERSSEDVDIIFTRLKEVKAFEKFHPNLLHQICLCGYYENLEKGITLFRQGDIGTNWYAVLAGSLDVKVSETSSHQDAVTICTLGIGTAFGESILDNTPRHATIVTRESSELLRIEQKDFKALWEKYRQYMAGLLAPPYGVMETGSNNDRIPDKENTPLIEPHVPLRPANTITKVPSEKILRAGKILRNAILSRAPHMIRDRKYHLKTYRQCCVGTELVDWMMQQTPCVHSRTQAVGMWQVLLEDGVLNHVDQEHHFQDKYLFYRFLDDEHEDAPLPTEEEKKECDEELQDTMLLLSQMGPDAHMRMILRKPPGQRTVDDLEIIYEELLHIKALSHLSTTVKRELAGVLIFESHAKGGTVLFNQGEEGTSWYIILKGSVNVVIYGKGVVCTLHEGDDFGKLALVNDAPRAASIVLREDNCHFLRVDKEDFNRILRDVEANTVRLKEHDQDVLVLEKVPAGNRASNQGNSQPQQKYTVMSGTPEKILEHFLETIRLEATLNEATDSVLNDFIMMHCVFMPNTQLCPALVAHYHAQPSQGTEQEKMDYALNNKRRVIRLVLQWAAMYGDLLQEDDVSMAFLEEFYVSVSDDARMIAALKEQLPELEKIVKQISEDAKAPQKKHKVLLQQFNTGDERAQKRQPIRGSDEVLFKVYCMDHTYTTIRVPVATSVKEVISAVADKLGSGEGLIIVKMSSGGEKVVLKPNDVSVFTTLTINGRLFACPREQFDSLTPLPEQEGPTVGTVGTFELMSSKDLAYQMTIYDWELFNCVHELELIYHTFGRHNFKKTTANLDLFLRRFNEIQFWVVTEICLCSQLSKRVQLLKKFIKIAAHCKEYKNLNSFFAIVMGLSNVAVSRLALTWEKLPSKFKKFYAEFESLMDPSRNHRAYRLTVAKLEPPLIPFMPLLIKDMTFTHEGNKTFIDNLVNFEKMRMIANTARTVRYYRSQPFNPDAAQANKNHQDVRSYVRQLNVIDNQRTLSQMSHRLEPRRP
# [20] = molecular target: Rap guanine nucleotide exchange factor 3 (Homo sapiens) (UniProt O95398); experiment: Counterscreen qHTS for antagonist of cAMP-regulated guanine nucleotide exchange factor 3 (EPAC1) (AID 1645888);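 further: fluorescence loss as bound BODIPY-GDP is released from Rap1B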
# Summary of the method: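 Rap1B-BODIPY-GDP 250 nM + GDP 50 uM; cpds 7-pt, final 9.74 nM–152 uM (activator mode) or from 7.32 nM upwards (inhibitor mode); RT; FI 480/540 nm at 5 and 30 min, then ± cAMP, reread.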
compound,measurement,setting,value
CC(C)N=C(N)N=C(N)Nc1ccc(Cl)cc1,"parasite growth remaining, % of DMSO control (lower = more inhibition)",[1],7.67%
same,"parasite growth, % of control (lower = inhibition)",[2],12.7%
same,"growth, % of control",[3],3.71%
O=C(O)c1c(Br)c(Br)c(Br)c(Br)c1C1c2ccc(O)cc2Oc2cc(O)ccc21,Potency,[4],7.36 µM (active)
COc1cc(-c2ccc(N=Nc3ccc4c(S(=O)(=O)O)cc(S(=O)(=O)O)c(N)c4c3O)c(OC)c2)ccc1N=Nc1ccc2c(S(=O)(=O)O)cc(S(=O)(=O)O)c(N)c2c1O,Potency,[5],3.98 µM (active) and inactive
same,Potency,[6],28.2 µM (active)
COc1cc2c(cc1OC)-c1cc3nc4ccccc4nc3n1C(C)(C)C2,Potency,[7],12.6 µM (active)
O=C(Nc1cc(C(=O)Nc2ccc(S(=O)(=O)O)cc2S(=O)(=O)O)cc(C(=O)Nc2ccc(S(=O)(=O)O)cc2S(=O)(=O)O)c1)Nc1cc(C(=O)Nc2ccc(S(=O)(=O)O)cc2S(=O)(=O)O)cc(C(=O)Nc2ccc(S(=O)(=O)O)cc2S(=O)(=O)O)c1,outcome,[8],inactive
same,Potency,[9],inactive
same,Potency,[10],inactive
same,Potency,[11],inactive
same,outcome,[12],inactive
same,outcome,[13],inactive
same,outcome,[14],inactive
same,Potency,[15],316 nM (active) and 1.26 µM (active)
Cc1ccc(Nc2nnc(-c3ccc(C)c(S(=O)(=O)NCc4nc5ccccc5[nH]4)c3)c3ccccc23)cc1,Potency,[16],6.01 µM (active)
O=C(Nc1ccccc1C(=O)OCc1cc(=O)n2c3c(sc2n1)CCCC3)c1ccc(F)cc1,Potency,[17],inactive
same,outcome,[18],inactive
same,"activity change, negative = inhibition",[19],-5.61% [at 12.7 µM] (inactive)
same,outcome,[20],inactive

# From PubChem BioAssay (NCATS)
